Assay [1] can be described thus: Nuclear factor erythroid 2-related factor 2/antioxidant responsive element (Nrf2/ARE) small molecule agonists: qHTS cell viability counter screen in human keratinocytes (AID 1919968; active = well fitted curve in the direction sought with a large enough effect in the repeat runs; an effect the other way counts as inactive or inconclusive; also: nearly all actives have a fitted effect of over 55% in size; also: potency is read from the fitted curve at half-maximal effect). An outline of the steps: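 Stably transfected HaCaT (KeratinoSens), 1,500/well. Test agents in DMSO were applied for 23 h, 37 C/5% CO2. CellTiter-Fluor was incubated 1 h before the fluorescence read.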
Background: qHTS replaces the single test concentration by a dilution series.

The nature of assay [2]: Nuclear factor erythroid 2-related factor 2/antioxidant responsive element (Nrf2/ARE) small molecule agonists: luciferase reporter gene qHTS assay in human keratinocytes (AID 1919969). Also: nearly all actives have a fitted effect of over 35% in size. Also: potency is read from the fitted curve at half-maximal effect. For orientation: A reporter such as luciferase makes a cellular process visible.
Assay [3] concerns the target Gonadotropin-releasing hormone receptor (Homo sapiens) (UniProt P30968). In words: Human gonadotropin-releasing hormone receptor (GnRHR) small molecule agonists, calcium flux assay in GnRHR-HEK293 cells (AID 1920063). Also: nearly all actives have a fitted effect of over 35% in size. Also: potency is read from the fitted curve at half-maximal effect. An outline of the steps:
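Stable human GnRHR HEK293 line. 18 h plating, then calcium dye for 1 h at 37 C. Agonist-mode compound addition from DMSO stocks; fluorescence monitored 3 min.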
A general note: A change in cytosolic calcium serves as a functional read-out for many receptors and channels.

The target of assay [4] is KiSS-1 receptor (Homo sapiens) (UniProt Q969F8). The experiment in a line: Human kisspeptin (KISS1R) small molecule agonists, calcium flux assay in KISS1R-HEK293 cells (AID 1920064; active = well fitted curve in the direction sought with a large enough effect in the repeat runs; an effect the other way counts as inactive or inconclusive). An outline of the steps:
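After overnight (18 h) culture at 37 C/5% CO2, human KISS1R-HEK293 cells received calcium dye for 1 h, then test compound; emission at 540 nm (excitation 480 nm) was tracked for 3 min.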

Assay [5] can be described thus: G protein-coupled receptor (GPCR) small molecule agonists, calcium flux assay: HEK293 wild type cell line counter screen (AID 1920065). An outline of the steps: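 Following 18 h incubation at 37 C/5% CO2, plates got calcium dye for 1 h; compounds, ATP or DMSO were then pinned in and fluorescence followed kinetically (480/540 nm).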
Assay [6] can be described thus: p53 small molecule agonists, cell-based qHTS assay with human liver microsomes: qHTS cell viability counter screen (AID 1963579). Also: nearly all actives have a fitted effect of over 45% in size. Also: potency is read from the fitted curve at half-maximal effect. An outline of the steps: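 Cytotoxicity counter screen: p53RE-bla, 4,000 cells/well; 5 h settle, 37 C/5% CO2; cpd + HLM 0.5 mg/mL + NADPH 0.5 mg/mL (final); 16 h, 37 C; CellTiter-Glo, 30 min RT, luminescence.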
A short description of assay [7]: p53 small molecule agonists, cell-based qHTS assay with rat liver microsomes: qHTS cell viability counter screen (AID 1963580). Also: nearly all actives have a fitted effect of over 45% in size. Also: potency is read from the fitted curve at half-maximal effect. An outline of the steps: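 After the beta-lactamase ratio was read, CellTiter-Glo was added to the same wells and luminescence measured at 30 min; cells had been treated 16 h at 37 C with compounds, rat liver microsomes and NADPH (0.5 mg/mL final each).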

Assay [8] can be described thus: p53 small molecule agonists, cell-based qHTS assay: qHTS cell viability counter screen (AID 1963581). Also: nearly all actives have a fitted effect of over 45% in size. Also: potency is read from the fitted curve at half-maximal effect. An outline of the steps:
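qHTS counter screen: 16 h compound exposure at 37 C of p53RE-bla HCT-116 cells (4,000 per well, seeded 5 h prior), cell viability by ATP luminescence.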

Assay [9] has as its target 5-hydroxytryptamine receptor 2A (Homo sapiens) (UniProt P28223). In words: 5-hydroxytryptamine receptor 2A (HTR2A) small molecule agonists, cell-based qHTS assay (AID 1963587). Also: nearly all actives have a fitted effect of over 30% in size. An outline of the steps: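 CHO cells stably expressing human HTR2A, plated 18 h, loaded with calcium dye 1 h at 37 C. Agonist mode: compounds added and intracellular calcium fluorescence recorded kinetically for 2 min at 1 sec intervals.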

For assay [10], the target named is Muscarinic acetylcholine receptor M1 (Homo sapiens) (UniProt P11229). In words: Cholinergic receptor muscarinic 1 (CHRM1) small molecule antagonists, cell-based qHTS assay (AID 1963588). Also: nearly all actives have a fitted effect of over 40% in size. The gist of the method: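 Compounds were tested at 15 concentrations in three independent runs. Dye-loaded CHRM1-CHO cells were exposed 5 min at room temperature before stimulation by acetylcholine added at 50nM. Intracellular calcium was read kinetically on FDSS for 3 min.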

Assay [11] has the same target. The experiment in a line: Cholinergic receptor muscarinic 1 (CHRM1) small molecule agonists, cell-based qHTS assay (AID 1963589). Also: nearly all actives have a fitted effect of over 35% in size. The gist of the method:
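Kinetic fluorescence (1 s intervals) of calcium-sensitive dye in human M1 CHO cells after compound addition; cells pre-incubated 18 h at 37 C/5% CO2 and dye-loaded 1 h.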

A short description of assay [12]: cAMP Responsive Elements (CRE) small molecule agonists, cell-based qHTS assay (AID 1963590). An outline of the steps: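 Test agents in DMSO were incubated 3 h at 37 C/5% CO2 with CRE-bla HEK 293T cells seeded 18 h earlier; LiveBLAzer B/G FRET substrate was added and read after 2 h at room temperature.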
A short description of assay [13]: cAMP Responsive Elements (CRE) small molecule antagonists, cell-based qHTS assay (AID 1963591; active = well fitted inhibition curve with a large enough effect in the signal ratio in the repeat runs, not every such curve was filed as active; the % refers to the signal ratio). The gist of the method: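 Reporter line CRE-bla HEK 293T in dialyzed-FBS DMEM; cells preincubated 18 h, treated 3 h with compound plus NKH477 (0.25 uM final); LiveBLAzer FRET, 2 h RT.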
The target of assay [14] is Beta-2 adrenergic receptor (Homo sapiens) (UniProt P07550). The experiment in a line: Adrenergic beta2 receptor (ADRB2) small molecule antagonists, cell-based qHTS assay (AID 1963592). Also: series mostly up to about 92 µM; nearly all actives have a fitted effect of over 50% in size. An outline of the steps:
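Assay format: CHO-ADRB2 cells, 18-20hr seeding at 37C/5% CO2, then compound plus 1nM isoproterenol agonist mix for 0.5hr RT. Homogeneous time-resolved fluorescence cAMP detection after 1hr, expressed as 665/615 nm ratio.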

Assay [15] shares this target. In words: Adrenergic beta2 receptor (ADRB2) small molecule agonists, cell-based qHTS assay (AID 1963593).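 Also: CHO cells stably overexpressing human ADRB2.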 The gist of the method: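 CHO cells stably over-expressing ADRB2 were plated overnight at 37C, then dosed with compounds plus a stimulation mix containing 100uM IBMX and 25uM Ro-20-1724 for 0.5hr at room temperature. cAMP was measured by HTRF competition, 1hr.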

In assay [16] the target is D(2) dopamine receptor (Homo sapiens) (UniProt P14416). The experiment in a line: Dopamine D2 receptor (DRD2) small molecule agonists, cell-based qHTS assay (AID 1963594). Also: nearly all actives have a fitted effect of over 35% in size. Also: potency is read from the fitted curve at half-maximal effect. The gist of the method: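 HEK293 cells stably expressing human DRD2, pre-treated with PDE inhibitor Ro20-1724 (0.1 mM final) and compound 10 min at room temperature, then stimulated with NKH477 (200nM […]) for 30 min. cAMP read by HTRF (665/620 nm).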

For assay [17] the target is unchanged. The experiment in a line: Dopamine D2 receptor (DRD2) small molecule antagonists, cell-based qHTS assay (AID 1963595; active = well fitted inhibition curve with a large enough effect in the signal ratio in the repeat runs, with a control signal flat; the % refers to the signal ratio). The gist of the method:
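Human DRD2 antagonist qHTS measuring cAMP by HTRF. The cells are exposed to compound for 10 min, then to NKH477 (200 nM) and quinpirole (12 nM) for 30 min at RT, with Ro20-1724 (0.1 mM) present throughout.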

Assay [18] deals with 5-hydroxytryptamine receptor 2A (Homo sapiens) (UniProt P28223). The experiment in a line: 5-hydroxytryptamine receptor 2A (HTR2A) small molecule antagonists, cell-based qHTS assay (AID 1963586). Also: nearly all actives have a fitted effect of over 45% in size. The gist of the method: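 CHO cells stably expressing human HTR2A were plated for 18 h at 37 C, then loaded with calcium dye for 1 h. Compounds were preincubated 5 min at room temperature before DOI (4 nM solution) was added. Kinetic fluorescence was read for 3 min.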

Experimental findings from PubChem BioAssay (Tox21) are described below.

Each structure is given as a SMILES string. Values without a mark were called inactive. Results filed as inconclusive are left out. Calls of active or inactive are those of the source. Unless noted, calls follow the shape of the full dose curve.
% is scaled to controls: 0 for no effect and ±100 for the full control effect.

KiSS-1 receptor (Homo sapiens), sequence (Q969F8 whole entry, looked up): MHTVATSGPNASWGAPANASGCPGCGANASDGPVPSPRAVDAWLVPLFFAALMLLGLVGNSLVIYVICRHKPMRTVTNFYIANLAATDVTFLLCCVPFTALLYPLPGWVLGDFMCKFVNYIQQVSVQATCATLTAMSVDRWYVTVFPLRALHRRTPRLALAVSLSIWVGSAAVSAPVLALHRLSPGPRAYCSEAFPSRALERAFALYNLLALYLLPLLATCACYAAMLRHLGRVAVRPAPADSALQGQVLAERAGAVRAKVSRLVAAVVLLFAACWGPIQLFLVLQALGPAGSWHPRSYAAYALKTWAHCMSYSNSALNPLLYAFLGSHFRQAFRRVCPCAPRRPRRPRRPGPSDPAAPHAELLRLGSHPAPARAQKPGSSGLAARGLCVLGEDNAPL
Gonadotropin-releasing hormone receptor (Homo sapiens), sequence (P30968 whole entry, looked up): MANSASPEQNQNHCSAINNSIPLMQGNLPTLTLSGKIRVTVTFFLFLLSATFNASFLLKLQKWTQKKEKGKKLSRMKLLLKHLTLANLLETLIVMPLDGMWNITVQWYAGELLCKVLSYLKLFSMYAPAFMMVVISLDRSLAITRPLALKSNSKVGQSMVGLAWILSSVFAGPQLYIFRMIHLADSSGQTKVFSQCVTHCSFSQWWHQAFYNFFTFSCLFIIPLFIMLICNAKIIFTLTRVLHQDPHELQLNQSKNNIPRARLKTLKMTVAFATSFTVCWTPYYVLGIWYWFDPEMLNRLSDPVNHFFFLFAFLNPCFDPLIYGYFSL
Muscarinic acetylcholine receptor M1 (Homo sapiens), sequence (P11229 whole entry, looked up): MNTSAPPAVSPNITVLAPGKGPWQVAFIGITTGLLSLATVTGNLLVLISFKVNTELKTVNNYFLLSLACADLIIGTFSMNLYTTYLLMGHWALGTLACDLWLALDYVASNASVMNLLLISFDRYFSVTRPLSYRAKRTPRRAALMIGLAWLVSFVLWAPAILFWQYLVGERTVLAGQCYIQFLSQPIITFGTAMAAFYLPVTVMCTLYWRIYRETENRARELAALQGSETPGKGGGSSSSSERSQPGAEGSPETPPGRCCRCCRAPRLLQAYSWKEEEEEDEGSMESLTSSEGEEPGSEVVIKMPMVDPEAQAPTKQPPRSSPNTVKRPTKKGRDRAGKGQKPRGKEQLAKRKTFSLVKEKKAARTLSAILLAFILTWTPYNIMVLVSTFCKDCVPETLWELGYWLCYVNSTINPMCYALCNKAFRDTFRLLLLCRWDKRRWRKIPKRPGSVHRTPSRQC
Beta-2 adrenergic receptor (Homo sapiens), sequence (P07550 whole entry, looked up): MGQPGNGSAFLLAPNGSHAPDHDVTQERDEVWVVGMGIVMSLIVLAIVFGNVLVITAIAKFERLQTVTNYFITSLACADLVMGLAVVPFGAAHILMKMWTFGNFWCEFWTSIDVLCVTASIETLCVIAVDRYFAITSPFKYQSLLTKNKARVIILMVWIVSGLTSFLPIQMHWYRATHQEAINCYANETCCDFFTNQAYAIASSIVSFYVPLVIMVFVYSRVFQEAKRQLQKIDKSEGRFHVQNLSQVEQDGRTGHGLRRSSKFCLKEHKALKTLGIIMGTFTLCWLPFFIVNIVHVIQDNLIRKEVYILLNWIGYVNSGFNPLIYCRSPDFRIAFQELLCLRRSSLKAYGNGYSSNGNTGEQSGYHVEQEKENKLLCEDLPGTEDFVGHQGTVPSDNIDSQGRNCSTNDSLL
D(2) dopamine receptor (Homo sapiens), sequence (P14416 whole entry, looked up): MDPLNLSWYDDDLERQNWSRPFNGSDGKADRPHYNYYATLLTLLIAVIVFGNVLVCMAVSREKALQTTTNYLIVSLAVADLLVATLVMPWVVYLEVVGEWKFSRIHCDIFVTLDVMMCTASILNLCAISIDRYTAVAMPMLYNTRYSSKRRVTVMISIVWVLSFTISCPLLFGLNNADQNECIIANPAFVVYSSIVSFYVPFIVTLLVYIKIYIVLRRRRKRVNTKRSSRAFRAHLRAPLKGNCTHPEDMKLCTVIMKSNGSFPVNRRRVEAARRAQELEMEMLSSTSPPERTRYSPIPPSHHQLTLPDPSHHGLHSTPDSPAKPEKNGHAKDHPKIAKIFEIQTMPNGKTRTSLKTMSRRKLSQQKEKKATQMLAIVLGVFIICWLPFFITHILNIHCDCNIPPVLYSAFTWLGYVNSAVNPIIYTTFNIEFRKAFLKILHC
5-hydroxytryptamine receptor 2A (Homo sapiens), sequence (P28223 whole entry, looked up): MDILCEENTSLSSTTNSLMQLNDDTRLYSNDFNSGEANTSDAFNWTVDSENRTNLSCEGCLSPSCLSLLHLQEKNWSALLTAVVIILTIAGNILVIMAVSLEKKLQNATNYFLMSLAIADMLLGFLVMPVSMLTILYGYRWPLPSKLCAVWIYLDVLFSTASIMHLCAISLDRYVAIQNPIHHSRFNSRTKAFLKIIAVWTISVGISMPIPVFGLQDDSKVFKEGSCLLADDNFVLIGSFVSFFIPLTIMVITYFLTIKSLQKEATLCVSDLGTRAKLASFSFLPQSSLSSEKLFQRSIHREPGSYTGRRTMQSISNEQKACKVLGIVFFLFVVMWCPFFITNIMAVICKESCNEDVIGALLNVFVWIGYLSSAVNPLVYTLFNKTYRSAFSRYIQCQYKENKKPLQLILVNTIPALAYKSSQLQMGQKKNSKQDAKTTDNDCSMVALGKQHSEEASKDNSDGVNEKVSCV

Regarding `O=C(O)CNC(=O)c1ccccc1`, the Potency result in assay [1], in [2], in [3], in [4], in assay [5] and in assay [6] was “inactive” each time. Further, the Potency result in [7], in assay [8], in [9], in [10], in assay [11] and in assay [12] was “inactive” in each case. Also, the Potency result in assay [13], in assay [14], in [15], in assay [16] and in assay [17] was “inactive” in each case.
Regarding `CC(=O)Nc1ccc(OC(=O)c2ccccc2OC(C)=O)cc1`, the Potency result in assay [1], in assay [2], in assay [3], in assay [4], in [5] and in [6] was “inactive” throughout. Besides, the Potency entry in assay [7], in [8], in [18], in assay [11], in [13] and in assay [15] was “inactive” each time. The Potency entry in assay [16] and in assay [17] was “inactive” in each case.
As to `Cc1ccc(C)c([N+](=O)[O-])c1`, the Potency entry in assay [1], in assay [2], in assay [3], in assay [4], in assay [5] and in assay [6] was “inactive” in each case. The Potency entry in [7], in [8], in [9], in assay [10], in [11] and in [12] was “inactive” in each case. In addition, the Potency entry in [13], in assay [14], in assay [16] and in assay [17] was “inactive” in each case.
As for `CC(C)=CC=O`, the Potency entry in assay [1], in assay [2], in assay [3], in assay [4], in assay [5] and in [6] was “inactive” in each case. The Potency entry in [7], in assay [8], in assay [9], in assay [10], in [11] and in [12] was “inactive” each time. For the same compound, the Potency entry in [14], in assay [15], in assay [16] and in assay [17] was “inactive” throughout.
As for `COC(=O)CCS`, the Potency entry in assay [1], in assay [2], in assay [3], in [4], in assay [5] and in [6] was “inactive” each time. For the same compound, the Potency entry in assay [7], in assay [8], in [9], in assay [10], in assay [11] and in assay [12] was “inactive” throughout. Moreover, the Potency result in [13], in [14] and in [16] was “inactive” in each case.
Regarding `O=C1c2c(O)ccc([N+](=O)[O-])c2C(=O)c2c([N+](=O)[O-])ccc(O)c21`, the Potency is 15.2 µM (active) in [1]; 6.06 µM (active) in [2]; 17.2 µM (active) in assay [3]; 18 µM (active) in assay [6]; 20.2 µM (active) in [7]; 5.71 µM (active) in [8]. Besides, the Potency result in [4], in assay [5], in assay [9], in assay [10] and in assay [11] was “inactive” each time.
As to `CC(CC(=O)Cl)CC(C)(C)C` (stereo unspecified), the Potency result in assay [1], in assay [2], in [3], in assay [4], in assay [5] and in assay [6] was “inactive” each time. The Potency result in [7], in assay [8], in assay [9], in assay [10], in assay [11] and in assay [12] was “inactive” in each case. Also, the Potency entry in [13], in assay [14], in assay [15], in [16] and in assay [17] was “inactive” throughout.
`CC1=C(C=O)C(C)(C)CCC1`: the Potency result in assay [1], in assay [2], in [3], in assay [4], in [5] and in [6] was “inactive” each time. Further, the Potency entry in assay [7], in assay [8], in assay [9], in assay [10], in [11] and in assay [12] was “inactive” in each case. Besides, the Potency entry in [13], in [15], in [16] and in [17] was “inactive” each time.
On to `COC(=O)[C@@H]1CC2=CC(=O)CC[C@]2(C)[C@@]23O[C@@H]2C[C@@]2(C)[C@@H](CC[C@@]24CCC(=O)O4)[C@H]13`, for which the Potency result in assay [1], in assay [2], in assay [3], in assay [4], in assay [5] and in assay [6] was “inactive” each time. Moreover, the Potency result in [7], in assay [8], in [9], in [10], in assay [11] and in assay [12] was “inactive” in each case. The Potency entry in [13], in assay [14], in [15], in [16] and in [17] was “inactive” each time.
Regarding `C=Cc1ccc(C(C)(C)C)cc1`, the Potency entry in [1], in assay [2], in assay [3], in assay [4], in assay [5] and in assay [6] was “inactive” each time. Moreover, the Potency entry in [7], in [8], in assay [9], in [10], in [11] and in assay [12] was “inactive” in each case. In addition, the Potency entry in [13], in [14], in assay [15], in [16] and in [17] was “inactive” in each case.
Consider `CC1CN(c2cc3c(cc2F)c(=O)c(C(=O)O)cn3-c2ccc(F)cc2F)CCN1` (stereo unspecified), for which the activity change, negative = cytotoxicity in assay [1] is 6.63% [at 8.39 µM]; in [6], 1.1% [at 5.99 µM]; in assay [7], -0.821% [at 5.99 µM]; in assay [8], 22.9% [at 5.99 µM]. The activity, positive = activation in assay [2] was 4.55% [at 8.39 µM]. Besides, the activity change in [3] was -0.555% [at 5.22 µM, hits give high values]. The activation in [4] is 3.09% [at 6.97 µM]; in assay [5] it was 0.9% [at 5.23 µM]; in [12], -2.24% [at 8.39 µM]; in assay [15] it was 1.31% [at 8.39 µM]; in assay [16], -7.78% [at 8.39 µM]. Besides, the activity change, negative = inhibition is 4.5% [at 8.39 µM] in assay [14] and -0.708% [at 8.38 µM] in [17].
For the compound `CC(C)C[C@H]1C(=O)N2CCC[C@H]2[C@]2(O)O[C@](NC(=O)[C@@H]3C=C4c5cccc6[nH]c(Br)c(c56)C[C@H]4N(C)C3)(C(C)C)C(=O)N12`, the Potency entry in assay [1], in assay [2], in [3], in assay [4], in assay [5] and in assay [6] was “inactive” throughout. The Potency entry in assay [7], in assay [8], in assay [12], in assay [13] and in assay [17] was “inactive” throughout. Further, the Potency in assay [16] is 0.0923 µM (active).
